According to the supplement of paper PMC6411743:
± gives the standard deviation of the averaged measurements. Of roughly 6,200 targets only a part is listed; those with the largest changes were picked by preference.

Compound: Nc1ncnc2c1ncn2[C@@H]1O[C@H](COP(=O)(O)OP(=O)(O)NP(=O)(O)O)[C@@H](O)[C@H]1O [adenylyl imidodiphosphate]
Assay: NP40-soluble protein abundance relative to vehicle (solubility fold change) (ratio); higher = more soluble protein in presence of AMP-PNP
How it was run: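 Crude Jurkat lysate, prepared by Dounce homogenisation, was exposed to eight concentrations from 0.1 to 10 mM for 10 min at room temperature and then 3 min at 37 °C. Solubilisation used 0.8% NP40 with benzonase for 60 min at 4 °C, followed by ultracentrifugation and TMT labelling of the supernatant for LC-MS/MS. After vsn normalisation of intensities, each value is the fold change against the detergent-processed vehicle within each replicate, across three independent experiments.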

Chain of UniProt Q9P2R7 (Q9P2R7 whole entry): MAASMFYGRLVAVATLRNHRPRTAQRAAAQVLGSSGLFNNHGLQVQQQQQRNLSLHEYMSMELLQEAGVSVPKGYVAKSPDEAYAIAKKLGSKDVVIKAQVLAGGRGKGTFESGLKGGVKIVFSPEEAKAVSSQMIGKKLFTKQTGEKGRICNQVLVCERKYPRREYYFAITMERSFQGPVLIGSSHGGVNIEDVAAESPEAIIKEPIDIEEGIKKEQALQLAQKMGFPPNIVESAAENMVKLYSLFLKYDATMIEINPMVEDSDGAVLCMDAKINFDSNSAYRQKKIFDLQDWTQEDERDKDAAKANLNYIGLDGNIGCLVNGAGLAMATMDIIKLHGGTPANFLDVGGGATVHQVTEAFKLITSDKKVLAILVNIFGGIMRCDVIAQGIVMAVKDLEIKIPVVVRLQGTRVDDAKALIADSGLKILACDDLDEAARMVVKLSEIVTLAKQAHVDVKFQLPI
Chain of UniProt Q9Y462 (Q9Y462 whole entry): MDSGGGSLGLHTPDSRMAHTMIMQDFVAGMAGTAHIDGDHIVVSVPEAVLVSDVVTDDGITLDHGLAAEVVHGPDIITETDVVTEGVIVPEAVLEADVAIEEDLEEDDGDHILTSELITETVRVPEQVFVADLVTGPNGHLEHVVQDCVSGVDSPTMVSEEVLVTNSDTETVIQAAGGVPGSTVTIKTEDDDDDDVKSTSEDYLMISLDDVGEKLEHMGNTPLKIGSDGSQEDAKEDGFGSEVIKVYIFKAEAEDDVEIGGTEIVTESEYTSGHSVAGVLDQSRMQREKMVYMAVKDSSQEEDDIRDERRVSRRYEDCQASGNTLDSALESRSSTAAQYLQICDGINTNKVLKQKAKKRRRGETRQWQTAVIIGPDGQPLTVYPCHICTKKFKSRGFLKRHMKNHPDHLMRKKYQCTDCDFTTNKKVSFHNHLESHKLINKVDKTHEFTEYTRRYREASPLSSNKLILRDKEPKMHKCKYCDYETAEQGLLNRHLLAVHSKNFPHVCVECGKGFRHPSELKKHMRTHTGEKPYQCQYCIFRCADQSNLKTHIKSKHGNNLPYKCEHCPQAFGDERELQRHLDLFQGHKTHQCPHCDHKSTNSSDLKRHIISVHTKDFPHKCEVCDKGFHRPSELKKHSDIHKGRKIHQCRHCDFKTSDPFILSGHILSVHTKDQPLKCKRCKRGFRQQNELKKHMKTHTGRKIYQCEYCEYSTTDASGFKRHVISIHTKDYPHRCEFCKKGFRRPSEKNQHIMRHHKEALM
Chain of UniProt Q9NYF8 (Q9NYF8 whole entry, one chain of several): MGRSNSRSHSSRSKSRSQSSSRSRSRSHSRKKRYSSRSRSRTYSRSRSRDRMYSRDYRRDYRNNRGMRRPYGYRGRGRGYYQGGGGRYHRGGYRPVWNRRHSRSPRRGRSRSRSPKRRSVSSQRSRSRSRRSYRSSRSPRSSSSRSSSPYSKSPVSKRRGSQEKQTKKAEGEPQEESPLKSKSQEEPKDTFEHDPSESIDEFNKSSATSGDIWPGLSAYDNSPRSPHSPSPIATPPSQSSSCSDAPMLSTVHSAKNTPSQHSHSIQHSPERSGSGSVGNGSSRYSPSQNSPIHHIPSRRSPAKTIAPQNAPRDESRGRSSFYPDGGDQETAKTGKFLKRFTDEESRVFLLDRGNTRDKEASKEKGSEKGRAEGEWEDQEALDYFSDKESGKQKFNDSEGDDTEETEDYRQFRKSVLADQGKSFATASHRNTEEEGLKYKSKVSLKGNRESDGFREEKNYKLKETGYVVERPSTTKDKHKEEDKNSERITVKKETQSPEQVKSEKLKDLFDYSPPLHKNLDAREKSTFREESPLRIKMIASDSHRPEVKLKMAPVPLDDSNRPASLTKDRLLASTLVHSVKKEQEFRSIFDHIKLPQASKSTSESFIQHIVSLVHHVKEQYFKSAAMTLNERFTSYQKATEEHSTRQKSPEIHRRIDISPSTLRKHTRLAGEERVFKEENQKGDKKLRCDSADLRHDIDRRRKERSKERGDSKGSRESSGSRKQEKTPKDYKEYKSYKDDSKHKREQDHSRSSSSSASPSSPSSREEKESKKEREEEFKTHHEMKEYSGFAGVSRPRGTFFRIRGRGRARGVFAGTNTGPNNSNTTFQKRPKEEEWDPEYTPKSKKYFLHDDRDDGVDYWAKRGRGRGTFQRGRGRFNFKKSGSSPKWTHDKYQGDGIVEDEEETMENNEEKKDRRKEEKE
Chain of UniProt Q9NXK8 (Q9NXK8 whole entry): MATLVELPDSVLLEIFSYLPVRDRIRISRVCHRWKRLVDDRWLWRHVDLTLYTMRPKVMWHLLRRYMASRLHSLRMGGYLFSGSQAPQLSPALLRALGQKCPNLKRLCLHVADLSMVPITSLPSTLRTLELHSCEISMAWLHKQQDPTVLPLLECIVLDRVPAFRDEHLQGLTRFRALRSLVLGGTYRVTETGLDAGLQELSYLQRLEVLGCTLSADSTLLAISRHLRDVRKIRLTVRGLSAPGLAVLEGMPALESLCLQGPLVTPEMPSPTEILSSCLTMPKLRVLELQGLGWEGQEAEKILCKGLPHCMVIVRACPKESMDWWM
Chain of UniProt Q96KM6 (Q96KM6 whole entry): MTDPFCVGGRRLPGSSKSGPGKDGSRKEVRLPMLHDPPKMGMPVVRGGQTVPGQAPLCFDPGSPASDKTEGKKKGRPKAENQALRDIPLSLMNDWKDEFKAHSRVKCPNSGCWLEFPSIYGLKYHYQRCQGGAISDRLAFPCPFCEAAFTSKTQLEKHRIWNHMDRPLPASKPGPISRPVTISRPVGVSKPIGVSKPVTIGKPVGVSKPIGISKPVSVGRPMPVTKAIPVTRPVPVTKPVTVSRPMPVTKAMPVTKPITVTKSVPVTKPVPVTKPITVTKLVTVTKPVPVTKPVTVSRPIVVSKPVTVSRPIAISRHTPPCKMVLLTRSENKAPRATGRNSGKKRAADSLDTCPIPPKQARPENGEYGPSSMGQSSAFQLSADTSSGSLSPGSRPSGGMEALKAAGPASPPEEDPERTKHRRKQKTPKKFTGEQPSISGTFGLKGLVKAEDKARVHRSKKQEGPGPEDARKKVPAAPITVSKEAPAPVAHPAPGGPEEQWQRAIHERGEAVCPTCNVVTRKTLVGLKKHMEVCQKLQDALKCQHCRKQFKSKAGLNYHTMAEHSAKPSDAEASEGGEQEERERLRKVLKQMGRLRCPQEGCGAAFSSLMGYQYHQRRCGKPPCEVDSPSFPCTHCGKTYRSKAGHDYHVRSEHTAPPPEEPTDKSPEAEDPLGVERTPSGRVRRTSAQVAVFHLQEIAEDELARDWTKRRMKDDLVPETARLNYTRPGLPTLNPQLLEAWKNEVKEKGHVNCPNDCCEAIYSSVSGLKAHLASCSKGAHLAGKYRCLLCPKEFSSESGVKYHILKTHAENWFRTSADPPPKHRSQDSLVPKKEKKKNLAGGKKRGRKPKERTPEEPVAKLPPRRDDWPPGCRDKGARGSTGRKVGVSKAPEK
Chain of UniProt Q9H0A0 (Q9H0A0 whole entry, one chain of several): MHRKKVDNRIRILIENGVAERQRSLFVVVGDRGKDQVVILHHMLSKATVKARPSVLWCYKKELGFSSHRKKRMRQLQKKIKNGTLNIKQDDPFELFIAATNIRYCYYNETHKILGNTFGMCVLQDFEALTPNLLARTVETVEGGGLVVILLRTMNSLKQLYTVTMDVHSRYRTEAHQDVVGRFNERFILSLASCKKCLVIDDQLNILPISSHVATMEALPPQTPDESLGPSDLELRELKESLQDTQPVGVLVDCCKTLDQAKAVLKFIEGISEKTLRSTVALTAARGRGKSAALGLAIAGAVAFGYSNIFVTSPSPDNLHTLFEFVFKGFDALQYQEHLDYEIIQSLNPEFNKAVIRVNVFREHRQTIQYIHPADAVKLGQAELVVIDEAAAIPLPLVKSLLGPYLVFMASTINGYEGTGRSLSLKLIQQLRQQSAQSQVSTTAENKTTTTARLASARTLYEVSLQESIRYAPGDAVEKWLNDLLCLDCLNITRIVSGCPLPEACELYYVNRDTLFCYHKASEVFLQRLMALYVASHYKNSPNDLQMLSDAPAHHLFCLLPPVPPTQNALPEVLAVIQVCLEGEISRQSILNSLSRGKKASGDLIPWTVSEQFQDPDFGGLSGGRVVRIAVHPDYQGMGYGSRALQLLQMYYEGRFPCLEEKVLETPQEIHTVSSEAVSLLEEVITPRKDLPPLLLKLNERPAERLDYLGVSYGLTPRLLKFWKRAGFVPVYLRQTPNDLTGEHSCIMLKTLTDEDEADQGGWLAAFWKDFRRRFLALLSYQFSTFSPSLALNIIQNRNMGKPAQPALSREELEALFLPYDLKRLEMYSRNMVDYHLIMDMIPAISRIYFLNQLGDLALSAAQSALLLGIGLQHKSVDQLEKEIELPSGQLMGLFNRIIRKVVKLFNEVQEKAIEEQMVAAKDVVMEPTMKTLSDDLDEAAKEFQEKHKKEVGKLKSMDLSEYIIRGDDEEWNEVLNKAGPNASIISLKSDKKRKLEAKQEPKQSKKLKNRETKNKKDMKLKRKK

Target	NP40-soluble protein abundance (concentration: 1mM)	NP40-soluble protein abundance (concentration: 2mM)	NP40-soluble protein abundance (concentration: 4mM)	NP40-soluble protein abundance (concentration: 6mM)	NP40-soluble protein abundance (concentration: 8mM)	NP40-soluble protein abundance (concentration: 10mM)
UniProt Q9Y2A7|Q9Y2A7-2	0.972 ± 0.026	0.974 ± 0.034	0.9706 ± 0.0091	1 ± 0.019	0.976 ± 0.02	0.985 ± 0.026
SLC39A10 (UniProt Q9ULF5)	0.998 ± 0.021	1.07 ± 0.045	1.01 ± 0.026	1 ± 0.029	0.985 ± 0.04	0.994 ± 0.036
NANS (UniProt Q9NR45)	0.981 ± 0.015	0.932 ± 0.043	0.939 ± 0.011	0.954 ± 0.015	0.948 ± 0.036	0.918 ± 0.027
UniProt Q9NVI7-2	1.08 ± 0.075	1.05 ± 0.073	1.14 ± 0.18	1.29 ± 0.18	1.38 ± 0.24	1.44 ± 0.32
SIPA1 (UniProt Q96FS4)	1.01 ± 0.037	1.013 ± 0.003	1.03 ± 0.025	1.05 ± 0.029	1.03 ± 0.036	1.04 ± 0.02
UniProt Q9NYF8|Q9NYF8-2|Q9NYF8-3|E9PK91	1.1 ± 0.018	1.19 ± 0.08	1.19 ± 0.033	1.29 ± 0.1	1.31 ± 0.11	1.43 ± 0.12
UniProt Q9P2R7|Q9P2R7-2	0.9771 ± 0.0078	0.943 ± 0.027	0.938 ± 0.011	0.977 ± 0.032	0.958 ± 0.012	0.969 ± 0.049
ZNF512B (UniProt Q96KM6)	1.01 ± 0.017	1.09 ± 0.06	1.1 ± 0.061	1.13 ± 0.044	1.16 ± 0.05	1.17 ± 0.064
WDR12 (UniProt Q9GZL7)	0.997 ± 0.017	0.928 ± 0.082	0.979 ± 0.011	1 ± 0.028	0.999 ± 0.016	0.94 ± 0.033
PNKP (UniProt Q96T60)	1.02 ± 0.041	1.02 ± 0.054	1.1 ± 0.071	1.18 ± 0.021	1.23 ± 0.047	1.22 ± 0.079
SMARCD1 (UniProt Q96GM5)	1.01 ± 0.085	0.97 ± 0.12	1.03 ± 0.11	1.01 ± 0.12	1.03 ± 0.12	1.01 ± 0.12
UniProt Q9Y462|Q9Y462-3	1 ± 0.032	1.02 ± 0.037	1.012 ± 0.0034	1.01 ± 0.036	1.024 ± 0.0028	1.02 ± 0.013
DDX18 (UniProt Q9NVP1)	1.03 ± 0.045	1.03 ± 0.013	1.16 ± 0.046	1.24 ± 0.075	1.35 ± 0.12	1.43 ± 0.15
UniProt Q9H0A0|Q9H0A0-2|A0A087WV29	1.47 ± 0.19	1.5 ± 0.19	1.62 ± 0.21	1.66 ± 0.17	1.79 ± 0.25	1.8 ± 0.17
TPX2 (UniProt Q9ULW0)	1.09 ± 0.013	1.2 ± 0.077	1.23 ± 0.066	1.27 ± 0.049	1.32 ± 0.072	1.39 ± 0.049
UniProt Q96JP5|A0A0A6YYC7|Q96JP5-2	1.01 ± 0.017	1.05 ± 0.03	1.01 ± 0.021	1.04 ± 0.068	0.987 ± 0.057	1.01 ± 0.046
TIPIN (UniProt Q9BVW5)	0.948 ± 0.06	1.04 ± 0.14	0.933 ± 0.072	0.928 ± 0.063	0.911 ± 0.057	0.929 ± 0.093
UniProt Q9NXK8|Q9NXK8-2	1.018 ± 0.0035	1 ± 0.031	0.9901 ± 0.0047	0.9994 ± 0.008	1.005 ± 0.0022	0.998 ± 0.024
